Measurements: PubChem BioAssay (NCATS)
Values joined by “and” are separate entries in the source; they are usually repeats but may differ in a detail not shown here. Equal entries are not always repeated. Results filed as inconclusive are left out. Where a call stands in place of a potency, no number is given. More than one record can exist for a structure, and the calls need not agree. Active and inactive are the calls of the source. The call rests on the fitted dose curve; in most records, active means well fitted cell-killing curve with a large enough effect; inconclusive means small, poorly fitted or top-dose-only effect, or effect the other way; inactive means no such curve, though single readings can be large or run the other way.

assay: Viability qHTS for spleen associated tyrosine kinase inhibitor (SYKi) drug resistant MV4-11 cells (AID 1963824); conditions: SYKi-resistant MV4-11 viability, CellTiter-Glo, 72 h; series mostly up to 45 µM; further: nearly all actives have a fitted effect of over 35% in size
Description: Department of Medicine, Hematology/Oncology
University Hospital Frankfurt, Germany.
Trials have shown promising clinical activity of the selective SYK inhibitor entospletinib in patients with high expressing HOXA9/MEIS1 acute leukemias. As the development of resistance mechanisms is a common problem in the use of targeted drugs, we performed a chemical library screen to identify drug sensitivities in SYK inhibitor resistant AML cells. […] Glucocorticoids are potent immunosuppressants which work in part by inhibiting the transcription of cytokine genes.
Described herein is a viability screen to look for activity in the SYK inhibitor drug resistant cell line against four NCATS compound libraries (MIPE 5.0, NPC, NPACT, and Kinase) totaling 11372 compounds. Active hits were reacquired for confirmation and further secondary assay testing.
SEQUENCE No. (e.g., 1, 2, 3, etc.); […] (e.g., Cells, Incubation, Reagent, etc.); VALUE; DESCRIPTION.
1; Media; 2uL; white, solid-bottom Corning assay plate.
2; Compounds; 23nL; Echo acoustic dispenser.
3; Cell; 5uL; 500 cells per well.
4: Incubation; 72hr; 37 C, 5% CO2, 95% humidity.
5; Reagent; 3uL; CellTiter-Glo reagent (Promega).
6; Incubation; 10min; room temperature.
7; Detection; Luminescence; ViewLux plate reader (PerkinElmer).
NOTES (numbers refer to Sequence numbers above
1. Quantitative high-throughput screening (qHTS) of small molecule compounds was conducted on drug resistant SYKi MV4-11 cell line.
2. Twenty-three nanoliter of small molecule compounds were added to each assay plates using the Echo acoustic dispenser (Beckman Coulter).
3. Cells were seeded into the assay plates at a final density of 500 cells in 5uL of media per well using the Multidrop Combi dispenser.
4. Plates were covered with stainless steel gasketed lids and incubated for 72 hours at standard cell culture conditions.
5. Viability was assessed by adding 3uL of CellTiter-Glo detection reagent (Promega).
6. Plates were covered with gasket lids and incubated for 10 minutes at room temperature.
7. Luminescence was measured on a ViewLux plate reader (PerkinElmer).
Potency means the concentration at half of the fitted maximal effect.

SMILES	Potency	viability, % of control
Cn1c(N2CCCCS2(=O)=O)nc(C(=O)NCc2ccc(F)cc2)c(O)c1=O	inactive	
Cc1ccc(C2(C(=O)N3CCC(n4nc(-c5ccccc5)oc4=O)CC3)CC2)cc1	inactive	
C[C@@H]1CCC[C@H](C)N1	inactive	
CC(=O)OC[C@]12[C@H](OC(C)=O)C(=O)[C@@H]3[C@@H](OC(C)=O)[C@@]14O[C@@]3(C)COC(=O)c1cccnc1[C@@H](C)[C@H](C)C(=O)O[C@@H]([C@H](OC(C)=O)[C@@H]2OC(C)=O)[C@]4(C)O	inactive	
CCOC(=O)c1c(C)n(C)c2ccc(O)cc12	7.5 µM (active) and inactive	
CCC(C)/C=C(C)/C=C/C(=O)C1CCC(O)C(C)(O)C1=O (stereo not given)	13 µM (active)	
COC(=O)/C=C/C(=O)OC	inactive	
CCOC(=O)c1cnc2c(cnn2CC)c1NN=C(C)C	inactive	
COc1cc(Oc2ccnc3cc(OC)c(OC)cc23)ccc1NC(=O)NC(C)c1nccs1 (stereo not given)	14.8 µM (active)	
COc1cc2c(cc1O)CC(O)(CO)C(CO)C2c1ccc(OC2OC(CO)C(O)C(O)C2O)c(OC)c1 (stereo not given)	inactive	
COC1OC(O)C2(CCC3(O2)C(C)CC2OC(=O)C4(C)CCCC3(C)C24)C1O (stereo not given)	inactive	
Cc1ccc2nc(N)[nH]c(=O)c2c1Sc1ccncc1	4.61 µM (active)	
Nc1nc(NCCNc2ncc(-n3ccnc3)c(-c3ccc(Cl)cc3Cl)n2)ccc1[N+](=O)[O-]	3.72 µM (active)	
CC1(C(=O)O)CCCC2(C)C1CCC13CC(CCC21)C1(CO)OC31 (stereo not given)	inactive	
O=C(CN1CCNCC1)NC1CCCCC1	inactive	
C=C(CCO)C(=O)OCC1OCC(OC(=O)C(=C)CCO[C@@H]2O[C@H](CO)[C@@H](O)[C@H](O)[C@H]2O)C(O)C1O (stereo not given in full)	inactive	
C=C1C(O[C@@H]2O[C@H](CO)[C@@H](O)[C@H](O)[C@@H]2O)CC2C(C)(C)C(O)CCC2(C)C1CC/C(C)=C\CO (stereo not given in full)	inactive	
O=C1CSC(=O)N1C(CCc1ccncc1)COc1ccc(-c2cccc([N+](=O)[O-])c2)cc1 (stereo not given)	4.17 µM (active)	
Cc1cc(C(C)(C)C)c(O)c(C(C)(C)C)c1	inactive	
CNC(=O)COC(=O)NCCC1CCN(c2cccc(C)n2)CC1	inactive	

SMILES	Potency	viability, % of control
CCC/C=C/C=C/C1CC(O)C(O)C(=O)C1CO (stereo not given)	inactive	
O=C(O)c1ccccc1NCCc1ccccc1	inactive	
C=C[C@@]12COC(=O)C(=C)[C@@H]1[C@@H](O)[C@H](C(=C)C(=O)OC)[C@@H](O)C2	inactive	
CC(Oc1cc(-n2cnc3ccc(CN4CCN(C)CC4)cc32)sc1C(N)=O)c1ccccc1C(F)(F)F (stereo not given)	0.461 µM (active)	
CC1(C)CC[C@]2(C(=O)O[C@@H]3O[C@H](CO)[C@@H](O)[C@H](O)[C@H]3O)CC[C@]3(C)C(=CCC4[C@@]5(C)C[C@@H](O)[C@H](O)[C@@](C)(CO)C5CC[C@]43C)C2[C@@H]1O (stereo not given in full)	inactive	
CC(C)[C@@H](CS(=O)(=O)C(C)C)N1C(=O)[C@@](C)(CC(=O)O)C[C@H](c2cccc(Cl)c2)[C@H]1c1ccc(Cl)cc1	14.6 µM (active) and 16.6 µM (active)	
CC(=O)c1cc(C(=O)N[C@@H](C)Cn2ccc(-c3ccc(C#N)c(Cl)c3)n2)[nH]n1	14.6 µM (active)	
COc1c(C)cnc(Cn2cc(C#CCC(C)(C)O)c3c(Cl)nc(N)nc32)c1C	0.0206 µM (active)	
CCN(CC)CCNC(=O)c1cc(Cl)c(N)cc1OC	inactive	
Cc1nc2ccc(-n3ncc(C(=O)c4cc5ccccc5[nH]4)c3N)cc2[nH]1	2.59 µM (active) and 4.68 µM (active)	
C[C@H](CN(C)C)Oc1nc(Nc2cc3cccc(Cl)c3cn2)cnc1C#N	411 nM (active) and 934 nM (active)	
CC(C(=O)O)c1ccc2c(c1)CC(=O)c1ccccc1S2 (stereo not given)	inactive	
C[C@@H]1O[C@@H](O[C@H]2[C@H](O[C@H]3[C@H](O[C@H]4CC[C@@]5(C)C(CC[C@]6(C)C5CC=C5[C@@H]7CC(C)(C)CC[C@]7(C(=O)O[C@@H]7O[C@H](CO)[C@@H](O[C@@H]8O[C@@H](C)[C@H](O)[C@@H](O)[C@H]8O)[C@H](O)[C@H]7O)CC[C@]56C)C4(C)C)OC[C@H](O)[C@@H]3O)O[C@H](CO)[C@@H](O)[C@@H]2O)[C@H](O)[C@H](O)[C@H]1O (stereo not given in full)		2.33% [at 9.25 µM] (inactive)
Nc1nc2c(nc(Sc3ccc(Cl)cc3)n2[C@@H]2O[C@@H]3COP(=O)(O)O[C@H]3[C@H]2O)c(=O)[nH]1	inactive	
Cn1c([N+](=O)[O-])cnc1COC(N)=O	inactive	
CC(=O)Nc1cccc2c1c(Sc1ccc(Cl)cc1)c(C)n2CC(=O)O	inactive	
C[C@](N)(Cc1ccc(O)c(O)c1)C(=O)O	inactive and 16.6 µM (active)	
Cc1nccn1CC1CCc2c(c3ccccc3n2C)C1=O (stereo not given)	inactive	
O=C(O)c1n[nH]c2c1C[C@H]1C[C@@H]21	inactive	
CCN(CC)CCCCNc1ncc2c(n1)N(C)C(=O)N(c1c(Cl)c(OC)cc(OC)c1Cl)C2	14.8 µM (active)	
